In all, about 69,000 compounds went through this assay and about 8,600 (12%) showed an effect of 50% or more. This is one part of a sample in which strong results are shown more often than they occur.

The test system of this assay is Plasmodium berghei. Description: Screen against P. berghei liver stage (PbLuc), transformed with Luciferase, at 10uM. The format is functional, HepG2. Particulars: tested at 10 uM.
For `CC(NC(=O)NCc1ccccc1Cl)c1ccccn1` (configuration not stated), the INHIBITION is listed as -49.5%.

With `Cc1cc(C)n(-c2ccc(CNCc3ccc(F)cc3F)cn2)n1`, the INHIBITION is 37.55%.

As for `CCN(Cc1ccoc1)C(=O)Nc1ccccc1CN(C)C(C)=O`, the INHIBITION is reported as 6.99%.

On to `Cc1noc([C@@H]2C[C@H]3OCC[C@H]3N(Cc3sccc3C)C2)n1`, for which the INHIBITION came out at 54.4%.

As for `CCSCc1nc(O)c2nnn(C3CCN(Cc4ccco4)CC3)c2n1`, the INHIBITION is listed as 32.5%.

As to `Cc1nnc(CNC(=O)CC2CCc3ccccc32)o1` (configuration not stated), the INHIBITION stood at 13%.

With `O=C(c1ccc(Cl)cc1)N1CCCn2nnc(Cn3cccn3)c2C1`, the INHIBITION is given as 10.8%.

For `CCC1=N[C@@]2(CC[C@@H]3CN(C(=O)NCc4ccccc4)C[C@@H]32)C(=O)N1C`, the INHIBITION is 25%.

For the molecule `O=C(NCCN1CCOCC1)NCc1ncc(-c2ccccc2)o1`, the INHIBITION is 2.37%.

Consider `O=C(C1NCCc2[nH]cnc21)N1CCC2(C=Cc3ccccc32)CC1` (configuration not stated), for which the INHIBITION is 53%.

Regarding `CCCn1cc(C(=O)NC2CCC(n3cnnc3)CC2)c(C)n1` (configuration not stated), the INHIBITION was found to be 18.5%.

For the molecule `COc1ccccc1CC(=O)NCc1ccnc(NC2CC2)c1`, the INHIBITION stood at 75.7%.

As for `O=S(=O)(N1CCN(CC2CC2)CC1)N1CCCC1c1ccco1` (configuration not stated), the INHIBITION is given as 31.9%.

Regarding `CC(C)(N)CNS(=O)(=O)Cc1cccc2cccnc12`, the INHIBITION was 2.66%.

Consider `Cc1ccc(C(=O)NC2CCN(C)CC2)cc1N(C)S(C)(=O)=O`, for which the INHIBITION amounted to 34.2%.

In the case of `COCCn1ccc2c(NC(=O)c3n[nH]c4c3CCCC4)cccc21`, the INHIBITION is 14.8%.

`Cc1ncsc1CCN(C)Cc1ccc(CO)o1`: the INHIBITION came out at 57.6%.

On to `CC(C)n1ncc2c1NC(=O)CC21C(=O)Nc2c(Cl)cccc21` (configuration not stated), for which the INHIBITION was -75.8%.

As to `COc1cccc(-c2noc(-c3ccc(NCCCO)nc3)n2)c1OC`, the INHIBITION is 43.9%.

As to `CN(C)c1cnn(CC(=O)N2CCCCCC2)c(=O)c1`, the INHIBITION is given as 15.4%.

`c1ccc(CN2C[C@@H]3OCCN(c4ncccn4)[C@@H]3C2)nc1`: the INHIBITION was 38.1%.

As for `COc1ccc(Cn2cc(C(=O)N(C)Cc3cnccn3)nn2)cc1`, the INHIBITION was determined as 21.5%.

On to `COCCN1CCO[C@@H]2CN(C(=O)Cc3ccccc3)CC[C@@H]2C1`, for which the INHIBITION is listed as 18.5%.

As for `CCc1cc(N(C)Cc2nonc2C)nc(N2CCOCC2)n1`, the INHIBITION is given as 27.7%.

As to `Cn1ncc2cnn(CC(O)COCc3ccccc3Cl)c2c1=O` (configuration not stated), the INHIBITION is given as -30.1%.

Take `c1cncc(-c2ccc3c(c2)CCC32CCNCC2)c1`: the INHIBITION is given as 57.1%.

For `O=C1N(c2cncnc2)CCC12CCCN(Cc1ccccn1)C2` (configuration not stated), the INHIBITION came to -11.5%.

On to `COc1ccc(S(N)(=O)=O)cc1C(=O)N(C)Cc1cc(C)on1`, for which the INHIBITION was determined as 51.2%.

`O=C(CC1CC1)N[C@@H]1CN(Cc2ccncc2)C[C@@H]2CCCO[C@@H]21`: the INHIBITION stood at 33.4%.

Turning to `CN(Cc1cccs1)C(=O)CN1CCCCC1Cn1cncn1` (configuration not stated), the INHIBITION amounted to 59.3%.

In the case of `Cc1nc2sccn2c1C(=O)N1CCc2[nH]cnc2C1`, the INHIBITION is 58.3%.

As to `O=C(NCc1nc(C2CC2)no1)N1CCOC(c2ccccc2)C1` (configuration not stated), the INHIBITION turned out to be 33.2%.

`CCC1CN(CCNS(C)(=O)=O)c2ccccc2O1` (configuration not stated): the INHIBITION is -4.46%.

Regarding `O=C(c1cscn1)N1CCC2(CN(Cc3ccsc3)C2)C1`, the INHIBITION is recorded as 45.2%.

On to `CC(O)CN(c1ccccc1)S(=O)(=O)c1cc(C(=O)O)cc2c1CCC2` (configuration not stated), for which the INHIBITION is given as 19.7%.

On to `CCCN1CC(NC(=O)Nc2nc(C)n(C(C)C)n2)CC1=O` (configuration not stated), for which the INHIBITION is 44.6%.

Consider `CCC(=O)Nc1ccccc1Sc1nc(Br)nn1C`, for which the INHIBITION is reported as 3.31%.

On to `Cc1cccc(N2CCC3(CCCN(C(=O)c4cccnc4)C3)C2)n1` (configuration not stated), for which the INHIBITION stood at -19.1%.

As to `CCC(C)(C)c1cc(-c2c(C)nn(CCO)c2C)c(C#N)c(N)n1`, the INHIBITION was -24.6%.

`Cc1nnc(NCC2(c3ccccc3)CCC2)c(C#N)c1C`: the INHIBITION worked out at 92.1%.

Regarding `O=c1[nH]c2ncccc2n1C1CCCCC1`, the INHIBITION was 1.41%.

For `CCCn1ccnc1CN1CCN(C2CCOCC2)CC(C(N)=O)C1` (configuration not stated), the INHIBITION came to 20.8%.

In the case of `CCCc1noc(CN2CCOCC2C)n1` (configuration not stated), the INHIBITION is listed as 65.6%.

As to `COc1ccc2c(c1)OCC(C(=O)NCc1ncc3c(n1)CCC3)C2` (configuration not stated), the INHIBITION is given as -9.39%.

Regarding `CNC(=O)c1cc(-c2ccccc2)nc2ncnn12`, the INHIBITION stood at 49%.

As to `COCC1c2c(cnn2CC2CC2)CCN1Cc1cccs1` (configuration not stated), the INHIBITION was -0.912%.

`Cc1cc(N)cc(C2CN(Cc3cc[nH]n3)CCO2)n1` (configuration not stated): the INHIBITION is listed as 0.301%.

`Cc1nccn1-c1ccc(N2CCC(NC(C)CC(C)C)CC2)cc1` (configuration not stated): the INHIBITION came to 38.5%.

Turning to `Cc1ccnc(C2CCN(S(=O)(=O)c3cn(C)cn3)CC2)n1`, the INHIBITION is -10.5%.

As to `CC(C)CCc1nc(CNCC2CN(C)CCO2)cs1` (configuration not stated), the INHIBITION was determined as -21.9%.

As for `Cn1ncc2c(NCCCOc3cccnc3)nc(C3CCCC3)nc21`, the INHIBITION is 44.8%.

Regarding `CC(OCC1CC1)C(=O)NCc1ccc(Cn2ccnc2)cc1` (configuration not stated), the INHIBITION stood at 30.1%.

Consider `O=S(=O)(c1ccccc1Cl)N1CCCC(c2ncc[nH]2)C1` (configuration not stated), for which the INHIBITION is 21.6%.

For the molecule `O=C(CC1=CSC2=NCCN12)N1CCCC(CCc2cccc(F)c2)C1` (configuration not stated), the INHIBITION came out at 68.5%.

Turning to `COC(=O)c1ccoc1CN(C)CC(=O)N(C)C`, the INHIBITION was 22.8%.

Regarding `CC(=O)N1C[C@@H](c2ccsc2)[C@@H]2CN(Cc3ccccc3C)CC[C@@H]21`, the INHIBITION came to 64.9%.

Take `CC(C)(C)C1CCC(O)(CNC(=O)CCS(C)(=O)=O)CC1` (configuration not stated): the INHIBITION is -23.2%.

On to `COCCC(=O)N1CCC2(CCCN2Cc2ccccc2)C1` (configuration not stated), for which the INHIBITION came to -22.5%.

With `Cc1ccc(C(=O)N2CCN3C[C@H](Oc4cccc(F)c4)C[C@H]3C2)cn1`, the INHIBITION is reported as 0.804%.

Regarding `Cn1c(NCC(O)c2ccc(F)cc2)c(C#N)c(=O)n(C)c1=O` (configuration not stated), the INHIBITION is listed as -60.8%.

With `O=C(NCCCO)c1nnsc1-c1ccc(Cl)cc1`, the INHIBITION is reported as 31.7%.

Turning to `O=C(c1ccncc1)N1CCN2C[C@H](Oc3cccc(F)c3)C[C@H]2C1`, the INHIBITION stood at 15.3%.

As for `c1csc(N2CCCN(Cc3noc(C4CC4)n3)CC2)n1`, the INHIBITION is recorded as 7.67%.

Take `O=C(CC1=CSC2=NCCCN12)N1CCCCCC1c1ccco1` (configuration not stated): the INHIBITION was -4.01%.

As to `Cc1ccc(-c2nc(C3CCN(C(=O)c4ccn(C)n4)CC3)no2)cn1`, the INHIBITION is -26.7%.

On to `CC(=O)N(Cc1noc(C)n1)C1CCN(CC(=O)N(C)C2CC2)C1` (configuration not stated), for which the INHIBITION came to 7.3%.

Take `Cn1nnc2c(sc3nc(N4CCOCC4)c4c(c32)CCC4)c1=O`: the INHIBITION is on record as 13.8%.

On to `O=C(c1ccc[nH]1)N1CCn2cc(Cn3cccn3)nc2C1`, for which the INHIBITION is 74.2%.

`CC(C)N[C@@H]1CO[C@H](CNC(=O)Nc2ccccc2)[C@H]1O`: the INHIBITION came to 50.2%.

As to `CNC(=O)[C@@H]1C[C@@H](N)CN1c1nc(N2CCCC2)nc(C)c1C`, the INHIBITION is recorded as 45.3%.

Turning to `Cc1c[nH]nc1C1CCCN(C(=O)c2c(C)noc2C)C1` (configuration not stated), the INHIBITION is 23.4%.

Regarding `COCCN1CCc2ncnc(N(C)C)c2CC1`, the INHIBITION is 33.5%.

With `Cc1nc(CCN)cc(N2CCOc3ccc(Cl)cc3C2)n1`, the INHIBITION amounted to -43.5%.

With `Cc1cc(C(=O)N2CCN(c3nc4c(C(C)C)cccc4s3)CC2)no1`, the INHIBITION was determined as 90.4%.

On to `Cc1nccn1CCCNC(=O)C1CCCCN1Cc1ccncc1` (configuration not stated), for which the INHIBITION is listed as -2.07%.

`COCCN1CCN(Cc2c(C3CCNCC3)[nH]c3ncccc23)CC1`: the INHIBITION is -12.9%.

On to `CN(CCCO)c1nc(-c2ccc(C(N)=O)cc2)nc2c1CCNC2`, for which the INHIBITION came to -3.3%.
